# The other results are listed elsewhere or left out. Calls of active or inactive are those of the source.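 How the source made its calls, unless noted: active means mean inhibition above about 50% in the one-dose retest (limit read from the data); inactive means the rest.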
# Assays:
# [1] = biological target: Sentrin-specific protease 8 (Homo sapiens) (UniProt Q96LD8); assay: human SENP8 peptidase blockers, hit retest – biochemical, luminescence, single concentration, confirmation (AID 488912;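 active means mean inhibition across replicates above about 50%, limit read from the data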); conditions: Recombinant SENP8, Z-RLRGG-aminoluciferin luminescence, 60 min; at 12.5 µM; stronger effect = higher value
# [2] = biological target: Sentrin-specific protease 6 (Homo sapiens) (UniProt Q9GZR1); assay: inhibition of human SENP6 catalytic domain – biochemical, luminescence, single concentration, confirmation (AID 488915); conditions: recombinant SENP6, Z-RLRGG-aminoluciferin luminescence; at 12.5 µM; stronger effect = higher value
# [3] = biological target: Sentrin-specific protease 7 (Homo sapiens) (UniProt Q9BQF6); assay: human SENP7 peptidase blockers, hit retest – biochemical, luminescence, single concentration, confirmation (AID 488917); conditions: recombinant SENP7, Z-RLRGG-aminoluciferin luminescence, 40 min; at 12.5 µM; stronger effect = higher value
# Caspase-3 (Homo sapiens) = Caspase-3 (Homo sapiens) (UniProt P42574); assay: human caspase-3 activity blockade, out-of-family – biochemical, single concentration, selectivity assay for SENP inhibitor project, confirmation (AID 488918;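 active means mean inhibition above about 50%, limit read from the data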;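 further: plate controls were enzyme with DMSO for no effect and wells without caspase-3 for full effect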); conditions: purified caspase-3, Z-DEVD-aminoluciferin luminescence, 60 min; at 12.5 µM; stronger effect = higher value
# [4] = Ultra-Glo luciferase signal interference – biochemical, single concentration, SENP8 reaction pre-completed, artefact control for SENP inhibitor project, confirmation (AID 488919;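 active means mean inhibition above about 50% when retested at one dose, limit read from the data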;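 further: plate controls were DMSO wells with completed reaction for no effect and substrate without enzyme for full effect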); conditions: Pre-incubated SENP8/Z-RLRGG-aminoluciferin, luciferase luminescence interference; at 12.5 µM; stronger effect = higher value
# [5] = biological target: Tumor necrosis factor receptor superfamily member 10B (Homo sapiens) (UniProt O14763); assay: viability loss of caspase-8 NB7 cells with TRAIL – with/without TRAIL, luminescence panel, confirmation (AID 651596; in the data active means activity above about 50%); conditions: NB7 neuroblastoma + caspase-8, TRAIL sensitization, NB7 Caspase-8, with TRAIL, mean of runs, at 10 µM, stronger effect = higher value
# [6] = as above; conditions: NB7 neuroblastoma + caspase-8, without TRAIL, NB7 Caspase-8, without TRAIL, mean of runs, at 10 µM
# [7] = biological target: Protein Mdm4 (Homo sapiens) + E3 ubiquitin-protein ligase Mdm2 (Homo sapiens) (UniProt O15151+Q00987); assay: human Mdm2/MdmX binding disruption – cell-based, luminescence, single concentration, set 2, confirmation (AID 504601;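 active means mean inhibition of the luminescence signal across two replicates at or above 26 percent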); conditions: SaOS-2 split-luciferase Mdm2/MdmX complementation, at 8 µM, stronger effect = higher value
# [8] = apoptosome-driven caspase-3 activation blockers – biochemical, fluorescence, DEVD-Rh110, 20 µM, confirmation (AID 504614;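 active means mean inhibition of at least 40% at 20 µM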;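 further: plate controls were DMSO wells for no effect and DEVD-CHO caspase inhibitor control wells for full effect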); conditions: reconstituted apoptosome, caspase-3 DEVD-Rh110 fluorescence; at 20 µM; stronger effect = higher value
# [9] = detection-step artefacts after completed caspase reaction – biochemical, fluorescence, Rh110, 20 µM, artefact control for Apaf-1 inhibitor project, confirmation (AID 504615;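 active means signal rise of 40% or more at 20 µM, treated as a fluorescence artifact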); conditions: quenched caspase reaction, at 20 µM, stronger effect = higher value
# [10] = fluorescence interference of Apaf-1 inhibitor hits, dose response, artefact control for Apaf-1 inhibitor project (AID 588538; call rule not given here); conditions: fluorescence interference counterscreen, Apaf-1 assay format
# [11] = Brca1-Bard1 BiLC signal decrease – luminescence, single concentration, counter-screen for Mdm2/MdmX interaction inhibitor project, confirmation (AID 504668; call rule not given here); conditions: Brca1/Bard1 bimolecular luciferase complementation counterscreen, at 8 µM, stronger effect = higher value
# [12] = inhibition of PEG-3 promoter luciferase signal – cell-based, HeLa, luciferase reporter, single concentration, confirmation (AID 602417;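 active means at 20 µM dose, 40% or more inhibition averaged across four replicates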); conditions: HeLa PEG-Prom luciferase reporter, luminescence, overnight; at 20 µM; stronger effect = higher value
# [13] = HIF-2a driven luciferase blockers, single dose – luminescence, 786-0 RCC cells, confirmation (AID 651580;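 active means mean inhibition across four replicates of at least 40 percent at the single tested concentration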); conditions: HIF-2a luciferase reporter luminescence, overnight, at 18.8 µM, stronger effect = higher value
# [14] = HIF-1a luciferase reporter signal reduction – MiaPaCa-2 cells, single concentration, counter-screen for HIF-2a inhibitor project, confirmation (AID 651589;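 active means mean inhibition of the reporter signal across four replicates at the single tested dose of 50% or more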); conditions: MiaPaCa-2 HIF-1a luciferase reporter, desferoxamine, overnight; at 18.8 µM; stronger effect = higher value
# PEG-3 [15] = biological target: PEG-3 (UniProt Q6IN02); assay: inhibition of PEG-3 promoter-driven reporter – cell-based, HeLa, luciferase, CREF/GAPDH counter-screen panel, dose response (AID 624167); conditions: CREF/GAPDH counter-screens; HeLa PEG-Prom luciferase reporter, overnight, run 1, dose range 1, at 100 µM (top of the series) unless noted
# PEG-3 [16] = biological target: PEG-3 (UniProt Q6IN02); assay: as above; conditions: CREF/GAPDH counter-screens; HeLa PEG-Prom luciferase reporter, overnight, run 2, dose range 1, at 100 µM (top of the series) unless noted
# Rat fibroblasts (CREF) [17] = assay: as above; conditions: CREF/GAPDH counter-screens; run 1, dose range 1, at 100 µM (top of the series)
# Rat fibroblasts (CREF) [18] = assay: as above; conditions: CREF/GAPDH counter-screens; run 2, dose range 1, at 100 µM (top of the series)
# [19] = NF-kB reporter suppression in CF airway cells – cell-based, GFP fluorescence, single concentration, confirmation (AID 602472; in the data active means inhibition above about 40%;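 further: stimulus PAF is a Pseudomonas aeruginosa filtrate and not platelet activating factor; plate controls were DMSO wells with stimulus for no effect and unstimulated DMSO wells for full effect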); conditions: KKLEB CF airway cells, PAF-induced NF-kB-GFP fluorescence, overnight; at 5 µM; stronger effect = higher value
# [20] = NFkB reporter suppression in cystic fibrosis bronchial cells – cell-based, uHTS hits, panel, cytotoxicity readout, dose response (AID 624344); conditions: CF bronchial epithelial cells, PAF-induced NFkB reporter inhibition, with PAF, run 1; at 79 µM (top of the series) unless noted
# [21] = as above; conditions: CF bronchial epithelial cells, PAF-induced NFkB reporter inhibition, with PAF, run 2; at 79 µM (top of the series) unless noted
# Chain of Sentrin-specific protease 6 (Homo sapiens) (Q9GZR1 628-1112 limits assumed): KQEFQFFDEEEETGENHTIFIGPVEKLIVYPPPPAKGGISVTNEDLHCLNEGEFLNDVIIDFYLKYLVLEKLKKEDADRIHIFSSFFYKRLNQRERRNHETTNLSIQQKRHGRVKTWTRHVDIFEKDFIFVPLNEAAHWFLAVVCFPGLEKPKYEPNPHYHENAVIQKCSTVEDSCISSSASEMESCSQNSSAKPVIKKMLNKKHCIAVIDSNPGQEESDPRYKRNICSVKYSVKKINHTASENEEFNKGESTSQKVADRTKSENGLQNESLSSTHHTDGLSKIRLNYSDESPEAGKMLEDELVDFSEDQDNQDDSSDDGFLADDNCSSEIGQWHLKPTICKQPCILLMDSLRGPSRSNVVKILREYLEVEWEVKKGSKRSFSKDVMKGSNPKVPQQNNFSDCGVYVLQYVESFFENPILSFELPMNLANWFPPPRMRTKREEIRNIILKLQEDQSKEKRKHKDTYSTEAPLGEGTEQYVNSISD
# Chain of Protein Mdm4 (Homo sapiens) + E3 ubiquitin-protein ligase Mdm2 (Homo sapiens) (O15151 whole entry, looked up): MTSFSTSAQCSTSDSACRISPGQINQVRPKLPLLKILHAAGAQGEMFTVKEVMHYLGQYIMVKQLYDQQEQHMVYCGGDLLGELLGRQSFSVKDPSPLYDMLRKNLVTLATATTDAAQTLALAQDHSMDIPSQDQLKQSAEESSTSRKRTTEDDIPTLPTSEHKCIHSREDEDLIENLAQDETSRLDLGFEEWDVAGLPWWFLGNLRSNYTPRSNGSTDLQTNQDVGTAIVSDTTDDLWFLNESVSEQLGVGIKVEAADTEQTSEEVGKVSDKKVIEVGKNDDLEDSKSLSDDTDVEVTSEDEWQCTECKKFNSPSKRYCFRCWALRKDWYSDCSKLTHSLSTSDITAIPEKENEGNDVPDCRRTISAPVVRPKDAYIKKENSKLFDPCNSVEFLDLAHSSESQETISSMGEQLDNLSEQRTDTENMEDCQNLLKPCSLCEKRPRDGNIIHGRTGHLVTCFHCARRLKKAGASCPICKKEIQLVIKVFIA
# Chain of Protein Mdm4 (Homo sapiens) + E3 ubiquitin-protein ligase Mdm2 (Homo sapiens) (Q00987 whole entry, looked up): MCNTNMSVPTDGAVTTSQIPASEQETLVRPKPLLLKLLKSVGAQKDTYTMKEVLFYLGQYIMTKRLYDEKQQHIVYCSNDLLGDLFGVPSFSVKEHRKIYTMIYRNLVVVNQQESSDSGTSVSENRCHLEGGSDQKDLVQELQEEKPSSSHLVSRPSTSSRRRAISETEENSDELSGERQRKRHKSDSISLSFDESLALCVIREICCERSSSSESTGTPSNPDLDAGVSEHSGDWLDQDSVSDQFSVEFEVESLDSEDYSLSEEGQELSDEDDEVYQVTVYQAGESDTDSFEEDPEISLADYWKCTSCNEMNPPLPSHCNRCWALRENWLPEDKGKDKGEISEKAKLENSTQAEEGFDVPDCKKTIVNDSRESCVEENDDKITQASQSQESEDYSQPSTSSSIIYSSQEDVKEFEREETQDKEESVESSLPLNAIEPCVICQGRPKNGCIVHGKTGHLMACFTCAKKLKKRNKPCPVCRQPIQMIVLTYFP
# Chain of Caspase-3 (Homo sapiens) (P42574 28-227 limits assumed): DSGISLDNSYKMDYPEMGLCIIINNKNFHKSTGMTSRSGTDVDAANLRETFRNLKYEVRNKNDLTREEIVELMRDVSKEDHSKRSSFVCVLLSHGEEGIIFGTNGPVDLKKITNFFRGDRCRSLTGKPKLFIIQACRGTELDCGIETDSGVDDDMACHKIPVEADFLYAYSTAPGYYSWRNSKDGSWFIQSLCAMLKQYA
# Chain of Sentrin-specific protease 7 (Homo sapiens) (Q9BQF6 706-1050 limits assumed): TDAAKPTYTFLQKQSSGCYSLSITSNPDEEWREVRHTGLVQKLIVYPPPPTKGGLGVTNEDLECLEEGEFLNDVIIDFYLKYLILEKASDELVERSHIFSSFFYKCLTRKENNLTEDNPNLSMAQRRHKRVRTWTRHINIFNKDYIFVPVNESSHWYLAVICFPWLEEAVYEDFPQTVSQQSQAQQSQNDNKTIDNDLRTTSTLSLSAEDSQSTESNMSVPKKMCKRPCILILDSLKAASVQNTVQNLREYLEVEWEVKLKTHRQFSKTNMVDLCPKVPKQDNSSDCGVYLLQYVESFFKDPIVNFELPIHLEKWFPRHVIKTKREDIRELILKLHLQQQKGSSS
# Chain of Tumor necrosis factor receptor superfamily member 10B (Homo sapiens) (O14763 whole entry, looked up): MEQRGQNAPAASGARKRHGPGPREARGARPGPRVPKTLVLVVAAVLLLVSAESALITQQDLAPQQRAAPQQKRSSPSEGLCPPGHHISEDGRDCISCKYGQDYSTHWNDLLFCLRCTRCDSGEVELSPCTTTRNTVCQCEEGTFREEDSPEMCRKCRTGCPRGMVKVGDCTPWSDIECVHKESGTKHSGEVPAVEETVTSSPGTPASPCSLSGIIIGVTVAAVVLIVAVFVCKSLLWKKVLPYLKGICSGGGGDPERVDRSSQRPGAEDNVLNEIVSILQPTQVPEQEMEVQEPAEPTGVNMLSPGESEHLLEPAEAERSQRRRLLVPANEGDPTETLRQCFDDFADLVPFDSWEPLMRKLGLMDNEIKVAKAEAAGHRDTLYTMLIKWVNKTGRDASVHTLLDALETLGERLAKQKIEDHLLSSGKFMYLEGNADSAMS
# Chain of Sentrin-specific protease 8 (Homo sapiens) (Q96LD8 whole entry, looked up, the tested form may be a part): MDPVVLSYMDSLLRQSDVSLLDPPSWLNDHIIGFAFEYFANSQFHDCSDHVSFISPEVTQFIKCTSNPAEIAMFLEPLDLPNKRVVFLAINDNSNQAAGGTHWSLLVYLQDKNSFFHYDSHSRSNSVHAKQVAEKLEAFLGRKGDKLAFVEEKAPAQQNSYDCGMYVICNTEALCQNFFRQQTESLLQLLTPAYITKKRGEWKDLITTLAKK
# Chain of PEG-3 (Q6IN02 whole entry, looked up): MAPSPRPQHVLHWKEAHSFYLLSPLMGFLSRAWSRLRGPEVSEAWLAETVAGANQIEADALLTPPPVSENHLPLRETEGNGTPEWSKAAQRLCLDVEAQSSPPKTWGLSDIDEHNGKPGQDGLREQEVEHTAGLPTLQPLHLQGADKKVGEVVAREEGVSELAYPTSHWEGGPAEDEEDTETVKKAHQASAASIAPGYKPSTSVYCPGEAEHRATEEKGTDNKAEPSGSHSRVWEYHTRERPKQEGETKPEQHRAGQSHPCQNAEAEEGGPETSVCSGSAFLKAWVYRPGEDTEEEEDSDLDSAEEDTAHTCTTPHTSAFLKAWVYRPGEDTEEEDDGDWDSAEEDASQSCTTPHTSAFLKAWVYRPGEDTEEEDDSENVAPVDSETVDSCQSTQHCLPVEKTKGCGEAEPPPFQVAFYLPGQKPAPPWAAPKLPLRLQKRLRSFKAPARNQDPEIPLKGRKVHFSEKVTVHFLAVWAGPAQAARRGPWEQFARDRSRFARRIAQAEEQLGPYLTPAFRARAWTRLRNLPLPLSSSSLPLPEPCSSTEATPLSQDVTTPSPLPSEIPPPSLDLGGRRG
structure (smiles),measurement,setting,value
O=C(Nc1ccn(Cc2ccccc2)n1)c1n[nH]c([N+](=O)[O-])c1Cl,inhibition,[1],96.4% (active)
same,inhibition,[2],97.3% (active)
same,inhibition,[3],102% (active)
same,inhibition,Caspase-3 (Homo sapiens),96.2% (active)
same,inhibition,[4],96.7% (active)
same,activity,[5],64.8%
same,activity,[6],63%
CC(=O)Nc1cccc(C(=O)OCC(=O)c2ccc3c(c2)OCO3)c1,inhibition,[1],84.2% (active)
same,inhibition,[2],83.1% (active)
same,inhibition,[3],51.3% (active)
same,inhibition,Caspase-3 (Homo sapiens),85.2% (active)
same,inhibition,[4],80.8% (active)
same,activity,[5],70.3%
same,activity,[6],60.6%
Cc1cccc(NC(=O)/C=C/c2ccc3c(c2)OCO3)n1,inhibition,[1],81.3% (active)
same,inhibition,[2],81% (active)
same,inhibition,[3],95.8% (active)
same,inhibition,Caspase-3 (Homo sapiens),87.1% (active)
same,inhibition,[4],73% (active)
same,activity,[5],80.4%
same,activity,[6],75.4%
O=C(Nc1ccccc1)c1ccc2c(c1)OCCCO2,inhibition,[1],78.5% (active)
same,inhibition,[2],77.7% (active)
same,inhibition,[3],94.2% (active)
same,inhibition,Caspase-3 (Homo sapiens),90% (active)
same,inhibition,[4],81.9% (active)
same,activity,[5],79.9%
same,activity,[6],79.9%
Cc1cnc(NC(=O)c2ccccn2)s1,inhibition,[1],74.2% (active)
same,inhibition,[2],75.6% (active)
same,inhibition,[3],92.3% (active)
same,inhibition,Caspase-3 (Homo sapiens),91.7% (active)
same,inhibition,[4],67.2% (active)
same,activity,[5],63.5%
same,activity,[6],64.5%
CC[C@]1(C(=O)OC)[C@H]2C(=O)N(Cc3ccccc3)C(=O)[C@H]2[C@H]2CN=C(SCc3ccc(Cl)cc3)N21,inhibition,[7],103% (active)
CC(C)n1cnc2c(NCc3ccccc3)cc(OCC3CCN(C)CC3)cc21,inhibition,[1],57.7% (active)
same,inhibition,[2],75.3% (active)
same,inhibition,[3],35.5% (inactive)
same,inhibition,Caspase-3 (Homo sapiens),6.2% (inactive)
same,inhibition,[4],-4.2% (inactive)
same,inhibition,[8],78.1% (active)
same,activation (fluorescence interference),[9],-0.65% (inactive)
same,IC50,[10],> 100 µM (inactive)
CN(c1ccc2nc3ccccc3c(=O)n2n1)C1CCCCC1,inhibition,[1],94.2% (active)
same,inhibition,[2],94.5% (active)
same,inhibition,[3],101% (active)
same,inhibition,Caspase-3 (Homo sapiens),96.3% (active)
same,inhibition,[4],77.2% (active)
same,inhibition,[11],27.7% (active)
same,inhibition,[12],78.8% (active)
same,inhibition,[13],91.2% (active)
same,inhibition,[14],97.8% (active)
same,inhibition,PEG-3 [15],98.5%
same,inhibition,PEG-3 [16],86.2%
same,inhibition,Rat fibroblasts (CREF) [17],98.4%
same,inhibition,Rat fibroblasts (CREF) [18],98.9%
Cc1cccc(NC(=O)c2nc(S(=O)(=O)Cc3ccccc3)ncc2Cl)c1,inhibition,[7],103% (active)
same,inhibition,[12],98.3% (active)
same,inhibition,[19],96.7% (active)
same,inhibition,[13],100% (active)
same,inhibition,[14],103% (active)
same,inhibition,[20],86.6%
same,inhibition,[21],95.1%
same,activity,[5],55.2%
same,activity,[6],98.5%
CN1CCN(c2ccccc2NC(=O)COc2ccc(C3CCCCC3)cc2)CC1,inhibition,[8],7.86% (inactive)
same,activation (fluorescence interference),[9],2.41% (inactive)
CN(C)CC(O)COc1ccc(C(C)(C)c2ccc(OCC(O)CN(C)C)cc2)cc1 (stereo not drawn),inhibition,[7],94.2% (active)
same,inhibition,[12],53% (active)
same,inhibition,PEG-3 [15],101%
same,inhibition,PEG-3 [16],99.7%
Cc1ccsc1/C=N/NC(=O)Cc1cc(=O)[nH][nH]1,inhibition,[8],17.5% (inactive)
same,activation (fluorescence interference),[9],8.37% (inactive)
CCN1C(=NCc2ccc(OC)cc2)N[C@@H](CCc2ccccc2)[C@H](C(=O)NCc2ccc(OC)cc2)[C@H]1C,inhibition,[8],4.13% (inactive)
same,activation (fluorescence interference),[9],7.82% (inactive)
C=CCn1c(N)c(C(=O)OCC(C)C)c2nc3ccccc3nc21,inhibition,[8],19.4% (inactive)
same,activation (fluorescence interference),[9],12% (inactive)
Cc1[nH]c(=O)c(C(=O)/C=C/c2ccccc2)c2c1CCCC2,inhibition,[7],103% (active)
same,inhibition,[13],81.1% (active)
same,inhibition,[14],105% (active)
Nc1ccc2nn(-c3ccc(Cl)cc3)nc2c1,inhibition,[8],35.8% (inactive)
same,activation (fluorescence interference),[9],0.47% (inactive)
O=C(Nc1ccc(C(=O)N2CCOCC2)cc1)Nc1cccc(C(F)(F)F)c1,inhibition,[7],84.2% (active)
same,inhibition,[19],58.5% (active)
same,inhibition,[20],108%
same,inhibition,[21],94.7%
COc1ccc(C(CCN(Cc2ccc(OC)c(OC)c2)C(=O)CCl)c2ccccc2)cc1 (stereo not drawn),inhibition,[7],103% (active)
same,activity,[5],99.7%
same,activity,[6],99.7%
Oc1ccc(N=Cc2c(O)ccc3ccccc23)cc1,inhibition,[8],19.4% (inactive)
same,activation (fluorescence interference),[9],0.51% (inactive)
O=C(CCCN1C(=O)/C(=C/c2ccccc2)SC1=S)Nc1ccc(O)cc1,inhibition,[7],80.2% (active)
